Assay results from ChEMBL document CHEMBL3433997, “St. Jude Leishmania screening dataset” (2016).

Key:
Format in all cases: functional
[1] = biological target: Solute carrier family 2, facilitated glucose transporter member 1 (Homo sapiens) (UniProt P11166); assay: ST_JUDE_LEISH: Cytotoxicity at 2uM final concentration against transgenic Leishmania Mexicana promastigotes LmGLUT1 that are glucose transport deficient and complemented with the human glucose transporter GLUT1. Activity is measured by DNA content using SYBR green in vitro
[2] = biological target: Hexose transporter 1 (Plasmodium falciparum) (UniProt O97467); assay: ST_JUDE_LEISH: Cytotoxicity at 2uM final concentration against transgenic Leishmania Mexicana promastigotes LmPfHT that are glucose transport deficient and complemented with the Plasmodium falciparum hexose transporter. Activity is measured by DNA content using SYBR green in vitro
[3] = biological target: Glucose transporter (Leishmania mexicana) (UniProt O61059); assay: ST_JUDE_LEISH: Cytotoxicity at 2uM final concentration against transgenic Leishmania Mexicana promastigotes LmGT2 that are glucose transport deficient and complemented with the L. Mexicana glucose transporter 2. Activity is measured by DNA content using SYBR green in vitro

Solute carrier family 2, facilitated glucose transporter member 1 (Homo sapiens), sequence (P11166 whole entry): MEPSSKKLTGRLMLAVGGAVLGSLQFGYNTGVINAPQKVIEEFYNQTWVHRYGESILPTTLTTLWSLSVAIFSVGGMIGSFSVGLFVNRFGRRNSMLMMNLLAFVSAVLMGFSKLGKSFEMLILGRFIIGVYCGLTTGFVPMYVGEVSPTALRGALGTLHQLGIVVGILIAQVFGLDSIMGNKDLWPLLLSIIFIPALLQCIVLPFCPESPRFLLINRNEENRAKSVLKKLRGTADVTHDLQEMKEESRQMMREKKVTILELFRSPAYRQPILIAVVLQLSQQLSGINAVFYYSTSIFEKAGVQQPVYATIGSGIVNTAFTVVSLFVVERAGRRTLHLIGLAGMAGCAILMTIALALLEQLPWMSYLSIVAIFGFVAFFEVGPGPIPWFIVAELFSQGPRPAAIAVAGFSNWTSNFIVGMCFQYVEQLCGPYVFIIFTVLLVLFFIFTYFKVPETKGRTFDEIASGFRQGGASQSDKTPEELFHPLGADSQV

Row | Structure (SMILES) | inhibition [1] | inhibition [2] | inhibition [3]
1 | CC1CCCCN1CCCNC(=O)c1cccc(-c2cc3cc(Cl)c(Cl)cc3[nH]2)c1 (stereo unspecified) | 3.16% | 3.02% | 4.99%
2 | O=C(NCc1cccc(CN2CCOCC2)c1)c1cc(Br)cc(N2CCN(c3ccncc3)CC2)c1 | 0.32% | 0.81% | 0.57%
3 | O=C(NC1CCCc2ccccc21)[C@@H]1CCCN1C(=O)c1ccc(O)c(-c2cccc([N+](=O)[O-])c2)c1 (stereo partly specified) | 2.69% | 1.92% | 2.82%
4 | C[C@H](NC(=O)[C@H](CCCCNC(=O)OC(C)(C)C)NC(=O)OC(C)(C)c1ccc(-c2ccccc2)cc1)C(=O)OCc1ccccc1 | 3.8% | 3.27% | 1.84%
5 | COc1ccc2c(=O)c(-c3ccc(OC(F)(F)F)cc3)c(C)[nH]c2c1 | -0.72% | 1.76% | 1.81%
6 | O=C(/C=C/c1ccc(Cl)c(Cl)c1)NCCCCCN1CCCN(C(=O)Nc2ccc(Cl)cc2)CC1 | 0.39% | -0.48% | 0.01%
7 | CCCc1ccc(C2CCN(CCCCNC(=O)c3ccc(NC(=O)c4ccc(Cl)cc4)cc3)CC2)cc1 | 0.56% | -1% | 0.1%
8 | COc1ccc2nccc([C@@H](O)CN3CCC(NCc4cc5ccccn5n4)CC3)c2c1 | 4.35% | 4.49% | 4.75%
9 | O=C(Nc1ccc(-c2ccc(-c3nc4ccccc4[nH]3)s2)cc1)c1ccncc1 | 12.7% | 8.04% | 5.66%
10 | CCCc1c(C(=O)Nc2ccc3c(c2)CCN(C2CCC2)CC3)cnn1-c1ccc(Cl)cc1 | 5.65% | 4.4% | 2.6%
11 | Cc1cc(N[C@@H](CC(C)C)C(=O)NCc2cccc(F)c2)nc(NCC2CCCCC2)n1 | 5.8% | 4.61% | 2.2%
12 | CC(C)NCc1ccc(-c2ccc(-c3nc4cc(C(F)(F)F)ccc4[nH]3)s2)cc1 | 19.5% | 17.8% | 15.3%
13 | COc1cc(C(=O)N2CCN(C(C)C)CC2)ccc1CN(C)CCCCN1CCN(c2cccc(Cl)c2Cl)CC1 | 1.77% | 1.73% | 0.12%
14 | CCOc1ccc2[nH]c(C)cc(=NN=Cc3ccncc3)c2c1 | 0.75% | 0.8% | -2.05%
15 | COc1ccccc1N1CCN(CCCCN(C(=O)Nc2cccc(Cl)c2)C(=O)Nc2cccc(Cl)c2)CC1 | 10.6% | 8.66% | 10.6%
16 | COc1ccc2ccccc2c1CNCCCCCCNCc1c(OC)ccc2ccccc12 | 1.14% | -0.97% | -3.28%

Row | Structure (SMILES) | inhibition [1] | inhibition [2] | inhibition [3]
17 | CC(Nc1ccnc2cc(Cl)ccc12)c1ccc(S(N)(=O)=O)cc1 (stereo unspecified) | -1.53% | 1.3% | 2.92%
18 | COc1ccc(NC(=O)c2c(NC(=O)c3cccs3)sc3c2CCCC3)cc1 | 0.31% | 2.45% | 5.21%
19 | O=C(Cc1cccc(Cl)c1)Nc1cccc(-c2c[nH]c3nc(Nc4cccc(O)c4)ncc23)c1 | 0.33% | 0.22% | -0.68%
20 | O=C(Nc1ccc2[nH]c(-c3ccc4nc(NC(=O)C5CCCCC5)sc4c3)nc2c1)C1CCCCC1 | 0.5% | -0.34% | -1.71%
21 | COc1cc(CCNC(=N)/C=C/c2ccc(Cl)cc2)ccc1Cl | 2.51% | 2.01% | -0.39%
22 | COc1cc(N)c(Cl)cc1C(=O)NCC1CCN(c2nc(C)cc(C)n2)CC1 | 1.37% | 0.61% | -0.76%
23 | O=C(NC1CCCCC1)N(Cc1ccc(-c2ccc(CNCc3ccc4c(c3)OCO4)cc2)cc1)C1CCN(Cc2ccccc2)CC1 | 2.03% | 1.63% | 1.56%
24 | CCN(CCCN1CCCCC1)c1cc(C)nc(Nc2cccc(C(F)(F)F)c2)n1 | -5.65% | 2.63% | 11%
25 | CC(Nc1nc(Nc2ccc(F)cc2)nc(SCC(N)=O)n1)c1ccccc1 (stereo unspecified) | 0.82% | 1.3% | 0.81%
26 | CN1CCCN(Cc2cccc(-c3ccc(CNC(=O)c4cccc(Cl)c4)c(F)c3)c2)CC1 | 69.9% | 63.1% | 30.9%
27 | CCNc1cc(C(=O)N[C@@H](Cc2ccccc2)[C@H](O)CNC(C)C)cc(N2CC(c3ccccc3)CCS2(=O)=O)c1 (stereo partly specified) | 2.23% | 2.11% | 4.05%
28 | CCOC(=O)c1ccc(NC(=O)N[C@@H](Cc2ccc(O)cc2)C(=O)NC2CCN(Cc3ccc4c(c3)OCO4)CC2)cc1 | 0.57% | 2.47% | 0.58%
29 | O=c1cc(NCCCCNCc2ccc(Br)c(Br)c2)[nH]c2ccccc12 | 0.91% | 0.5% | -4.13%
30 | O=C(Nc1cccc(-c2cccc(-c3nc4ccccc4[nH]3)c2)c1)Nc1ccc2c(c1)OCO2 | 4.3% | 4.48% | 1.05%
31 | Cc1cccc(C)c1C1CCN(C2CCC(NC(=O)/C=C/c3ccccc3)CC2)CC1 (stereo unspecified) | 5.77% | 5.67% | 5.46%
32 | NC(=O)c1cccc(-n2ccc3cc(CNC4Cc5ccccc5C4)ccc32)c1 | 21.9% | 26.2% | 8.72%
